Results filed as inconclusive are left out. A number with no mark means an inactive call. The source made the active and inactive calls. Calls come from the whole dose curve; as a rule, active = well fitted activation curve with a large enough effect in the repeat runs; inconclusive = weak or mixed curves, or effect the other way; inactive = no such curve, though single readings can be large or run the other way.
Experiment: qHTS assay to identify small molecule agonists of the retinoic acid receptor (RAR) signaling pathway (AID 1159553)
Settings: C3RL4 RARE luciferase reporter, agonist, 6 h; series mostly up to 73.3 µM; activation: at the top concentration
Excerpt: National Center for Advancing Translational Sciences [NCATS] NIH Chemical Genomics Center [NCGC] U.S. Environmental Protection Agency [EPA] National Institutes of Environmental Health Sciences [NIEHS] National Toxicology Program [NTP] Assay overview: All-trans Retinoic acid (atRA) is the potent natural metabolite of retinol and plays an important role in normal embryonic development and maintenance of cellular phenotype in adult animals. atRA is the activating ligand for the retinoic acid receptors (RARs) which form heterodimers with retinoid X receptors (RXRs) on the retinoic acid response element (RARE). Through activation of the RAR/RXRs nuclear receptors, atRA regulates the transcription of a large number of protein-coding genes and regulatory RNAs. Intracellular levels of atRA are controlled by the retinol signaling pathway (RSP) that regulates the biosynthesis and catabolism of atRA to maintain physiological levels. Chemicals that interfere with the RSP can cause abnormal intracellular levels of atRA and therefore are potential developmental toxicants. To assess compounds for the potential adverse effect on embryonic development through interfering with retinol signaling, a cell-based RARE luciferase reporter gene assay was used. C3RL4 cell line (OARSA/CFSAN/FDA, Laurel, MD) was used to screen Tox21 10K compound library for identifying activators of the RSP.
Assay Protocol Summary: C3RL4 cells were seeded at 1,000/well in 5 uL of assay medium into white solid 1,536-well tissue culture plates (Greiner Bio-One North America Inc. Monroe, NC) using a Multidrop Combi (Thermo Scientific, Waltham, MA) dispenser. After incubation at 37 C and 5% CO2 for an overnight, 23 nL of compounds dissolved in DMSO, positive control or DMSO only were transferred by a Pintool station (Kalypsys, San Diego, CA). After 6 hr incubation at 37 C and 5% CO2, 5 uL of Amplite Luciferase reagent (AAT Bioquest Inc. Sunnyvale, CA) was added to each assay plate using a Flying Reagent Dispenser (FRD) (Aurora Discovery, San Diego, CA). Luminescence was quantified on a ViewLux plate reader (PerkinElmer, Waltham, MA) after 30 min incubation at room temperature.
For `OCCC(F)(F)C(F)(F)C(F)(F)C(F)(F)C(F)(F)C(F)(F)F`, the “activation” value was 0.845%. With `CC(C)(C)OC=O` the “activation” value was -1.04% [at 94.8 µM]. In the case of `CC[C@@]1(c2ccccc2)NC(=O)N(C)C1=O`, the “activation” value is reported as 1.23%. For `CCOC(=O)CC(C(C)=O)C(C)=O`, the “activation” value was 0.176%. With `CCCc1ccc(O)c(OC)c1` the “activation” value was 4.74%. In the case of `CC(C)(C)NCC(O)COc1cccc2c1CCC(=O)N2` (stereo not given), the “activation” value is reported as -2.26%. In the case of `C=CC(=O)CC`, the “activation” value is reported as -21.6% [at 94.8 µM]. For `CN(C)CCCN(C)C`, the activation was 0.0534% [at 8.36 µM]. For `CCCCCCCCOCCC#N`, the “activation” value was -0.849%. In the case of `COC(=O)c1c(C)cc(O)c(C)c1O`, the “activation” value is reported as 0.0138%. For `CCCCc1ccc(Cl)cc1`, the “activation” value was -2.07%. In the case of `CCCCCCCCCCCCCCCC/C=C/C1CC(=O)OC1=O` (stereo not given), the “activation” value is reported as -2.44%. With `CC(=O)Nc1ccc(S(=O)(=O)Nc2cc(C)on2)cc1` the “activation” value was 1.05%. With `C[C@]12C=CC(=O)C=C1[C@@H](F)C[C@@H]1[C@@H]2[C@@H](O)C[C@@]2(C)[C@H]1CC[C@]2(O)C(=O)CO` the “activation” value was -4.65%. In the case of `C/C=C(\C)C=O`, the “activation” value is reported as -1.88% [at 94.8 µM]. With `CC(CN1CC(=O)NC(=O)C1)N1CC(=O)NC(=O)C1` (stereo not given) the “activation” value was -10.2%. In the case of `Nc1nc(Cl)cc(Cl)n1`, the “activation” value is reported as 0.366%. With `COC(=O)c1ccc(C(=O)O)cc1` the “activation” value was -0.291%. For `COC(=O)c1ccc(NC(C)=O)cc1OC`, the “activation” value was 0.0915%. In the case of `COc1cc2nc(N3CCN(C(=O)C4CCCO4)CC3)nc(N)c2cc1OC` (stereo not given), the “activation” value is reported as 4.61%. For `CC12CCCC=C1C(=O)OC2=O` (stereo not given), the “activation” value was -0.221%. In the case of `C=CCN(CC=C)CC=C`, the “activation” value is reported as -2.51%. In the case of `O=C1CC2(CCCC2)CC(=O)N1CCNCC1COc2ccccc2O1` (stereo not given), the “activation” value is reported as 5.13%. For `O=C(O)CCC(=O)Nc1ccc(S(=O)(=O)Nc2nccs2)cc1`, the “activation” value was 0.229%. In the case of `O=c1[nH]c(=O)c2cn[nH]c2[nH]1`, the “activation” value is reported as -0.842%. With `NC(=O)CC[C@@H](N)C(=O)O` the “activation” value was 1.68%. In the case of `CCCCN=C(N)N=C(N)N`, the “activation” value is reported as -6.05%. In the case of `CCCCCCCCCCCCCC(=O)OCC`, the “activation” value is reported as 1.03%. In the case of `Cc1cc(=O)oc2cc(O[C@@H]3SC[C@@H](O)[C@H](O)[C@H]3O)ccc12`, the “activation” value is reported as 2.85%. For `CCCCCC(CC)OC(=O)CCCOc1ccc(Cl)cc1Cl` (stereo not given), the “activation” value was -3.51%. With `CC1(C)CC(N)CC(C)(C)N1` the “activation” value was -0.799%. In the case of `O=C(O)Cc1c(Cl)ccc(Cl)c1Cl`, the “activation” value is reported as 0.116%. With `CCCCN1C(=O)c2ccccc2C1=O` the “activation” value was 1.54% [at 94.8 µM]. With `CCCCC(CC)COC(=O)CC#N` (stereo not given) the “activation” value was -3.13%. With `Cc1ccccc1OCC(=O)O` the “activation” value was -0.173%. With `CCOC(=O)COc1ccc2c(C)c(CCN(CC)CC)c(=O)oc2c1Cl` the “activation” value was 0.244%. In the case of `CCO/C=C1\N=C(c2ccccc2)OC1=O`, the “activation” value is reported as -5.31%. For `CC(CC(=O)Cl)CC(C)(C)C` (stereo not given), the “activation” value was -1.87% [at 94.8 µM]. With `C/C=C(\C)C(=O)OC/C=C(\C)CCC=C(C)C` the “activation” value was 0.0078%. With `CCOC(=O)c1ccc(N(C)C)cc1` the Potency was 15.4 µM (active).
% is set by controls: 0 for no effect and ±100 for the full control effect; potency is the fitted concentration of half-maximal effect.
